Data as given in PubChem BioAssay (Tox21).
Records with an inconclusive call do not appear. The source made the active and inactive calls. Unless noted, calls follow the shape of the full dose curve.

Legend:
[1] = Nuclear factor erythroid 2-related factor 2/antioxidant responsive element (Nrf2/ARE) small molecule agonists: qHTS cell viability counter screen in human keratinocytes (AID 1919968; active = well fitted curve in the direction sought with a large enough effect in the repeat runs; an effect the other way counts as inactive or inconclusive; also: nearly all actives have a fitted effect of over 55% in size)
Outline: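 KeratinoSens cells (HaCaT keratinocytes stably carrying an ARE-luciferase reporter) were seeded at 1,500 cells/well and rested 5 h at 37 C/5% CO2. They were then exposed to compounds in DMSO for 23 h. Viability was read by CellTiter-Fluor fluorescence after 1 h.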

[2] = Nuclear factor erythroid 2-related factor 2/antioxidant responsive element (Nrf2/ARE) small molecule agonists: luciferase reporter gene qHTS assay in human keratinocytes (AID 1919969); also: nearly all actives have a fitted effect of over 35% in size
[3] = biological target: Gonadotropin-releasing hormone receptor (Homo sapiens) (UniProt P30968); test: Human gonadotropin-releasing hormone receptor (GnRHR) small molecule agonists, calcium flux assay in GnRHR-HEK293 cells (AID 1920063); also: nearly all actives have a fitted effect of over 35% in size
Outline: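 HEK293 cells stably expressing human GnRHR were plated 18 h at 37 °C, loaded with calcium dye 1 h at 37 °C, then given compound in agonist mode; fluorescence (Ex/Em 480/540) read kinetically for 3 min at 1 s intervals.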

[4] = biological target: KiSS-1 receptor (Homo sapiens) (UniProt Q969F8); test: Human kisspeptin (KISS1R) small molecule agonists, calcium flux assay in KISS1R-HEK293 cells (AID 1920064; active = well fitted curve in the direction sought with a large enough effect in the repeat runs; an effect the other way counts as inactive or inconclusive)
Outline: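 HEK293 cells stably expressing human KISS1R were plated 18 h at 37 °C, loaded with calcium dye for 1 h at 37 °C, then given compound by pin tool. Fluorescence (Ex/Em 480/540) was read kinetically for 3 min.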

[5] = G protein-coupled receptor (GPCR) small molecule agonists, calcium flux assay: HEK293 wild type cell line counter screen (AID 1920065)
Outline: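 Cells were plated and cultured 18 h at 37 C/5% CO2, then loaded with calcium dye for 1 h at 37 C. Compounds in DMSO were pin-transferred in agonist mode, and fluorescence (Ex/Em 480/540) was read kinetically for 3 min at 1 s intervals.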

[6] = p53 small molecule agonists, cell-based qHTS assay with human liver microsomes (AID 1963577);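 also: p53 response element beta-lactamase reporter cells with liver microsomes plus NADPH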
Outline: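 In this qHTS, p53 response-element beta-lactamase cells receive test compound together with a microsome/NADPH activating system (0.5 mg/mL final each) and are incubated 16 h at 37 C before LiveBLAzer fluorescence detection.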

[7] = p53 small molecule agonists, cell-based qHTS assay with rat liver microsomes (AID 1963578)
Outline: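 Agonist mode in p53RE-bla reporter cells, with compounds co-incubated 16 h at 37 C alongside 0.5 mg/mL rat liver microsomes and 0.5 mg/mL NADPH (final), followed by a 2 h LiveBLAzer detection step.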

[8] = p53 small molecule agonists, cell-based qHTS assay with human liver microsomes: qHTS cell viability counter screen (AID 1963579); also: nearly all actives have a fitted effect of over 45% in size
Outline: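 Metabolically activated exposure: compounds, human liver microsomes and NADPH (0.5 mg/mL final apiece) were added to p53RE-bla cells seeded 5 h earlier, left 16 h at 37 C, and then assessed for viability by CellTiter-Glo luminescence.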

[9] = p53 small molecule agonists, cell-based qHTS assay with rat liver microsomes: qHTS cell viability counter screen (AID 1963580); also: nearly all actives have a fitted effect of over 45% in size
Outline: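 Viability is assessed in parallel with the p53 reporter read: HCT-116 p53RE-bla cells receive compounds plus rat microsomes and NADPH (0.5 mg/mL final apiece), incubate 16 h at 37 C, and then CellTiter-Glo luminescence is recorded.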

[10] = p53 small molecule agonists, cell-based qHTS assay: qHTS cell viability counter screen (AID 1963581); also: nearly all actives have a fitted effect of over 45% in size
Outline: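 p53RE-bla HCT-116 cells were exposed to compounds for 16 h at 37 C; after the beta-lactamase FRET read in the same wells, CellTiter-Glo was added and luminescence (intracellular ATP) read after 30 min at room temperature.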

[11] = p53 small molecule agonists, cell-based qHTS assay (AID 1963582; active = well fitted activation curve with a large enough effect in the signal ratio in the repeat runs, not every such curve was filed as active; the % refers to the signal ratio)
Outline: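 p53RE-bla beta-lactamase reporter cells rested 5 h at 37 C/5% CO2, then received compounds in DMSO by pin transfer and were incubated 16 h at 37 C. LiveBLAzer B/G FRET substrate was loaded for 2 h at room temperature before fluorescence reading.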

[12] = biological target: 5-hydroxytryptamine receptor 2A (Homo sapiens) (UniProt P28223); test: 5-hydroxytryptamine receptor 2A (HTR2A) small molecule antagonists, cell-based qHTS assay (AID 1963586); also: nearly all actives have a fitted effect of over 45% in size
Outline: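 Antagonist-mode intracellular calcium assay: DOI (4 nM) added after 5 min compound pre-incubation at room temperature to dye-loaded HTR2A-CHO cells. Fluorescence followed for 3 min, sampled every second.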

[13] = biological target: 5-hydroxytryptamine receptor 2A (Homo sapiens) (UniProt P28223); test: 5-hydroxytryptamine receptor 2A (HTR2A) small molecule agonists, cell-based qHTS assay (AID 1963587); also: nearly all actives have a fitted effect of over 30% in size
Outline: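 CHO cells stably expressing human HTR2A, plated 18 h, loaded with calcium dye 1 h at 37 C. Agonist mode: compounds added and intracellular calcium fluorescence recorded kinetically for 2 min at 1 sec intervals.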

[14] = biological target: Muscarinic acetylcholine receptor M1 (Homo sapiens) (UniProt P11229); test: Cholinergic receptor muscarinic 1 (CHRM1) small molecule antagonists, cell-based qHTS assay (AID 1963588); also: nearly all actives have a fitted effect of over 40% in size; also: potency is read from the fitted curve at half-maximal effect
Outline: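 CHRM1-CHO calcium-flux assay, antagonist mode. Cells were seeded 18 h, dye-loaded 1 h at 37 C and given compound for 5 min at RT, then acetylcholine was added at 50nM. FDSS fluorescence was read 3 min; 15 concentrations, three runs.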

[15] = biological target: Muscarinic acetylcholine receptor M1 (Homo sapiens) (UniProt P11229); test: Cholinergic receptor muscarinic 1 (CHRM1) small molecule agonists, cell-based qHTS assay (AID 1963589); also: nearly all actives have a fitted effect of over 35% in size
Outline: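 CHO cells stably expressing human CHRM1, seeded 18 h at 37 C/5% CO2, dye-loaded 1 h at 37 C, then given compound in agonist mode; intracellular calcium fluorescence read kinetically at 1 s intervals. Fifteen concentrations, three independent runs.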

[16] = cAMP Responsive Elements (CRE) small molecule agonists, cell-based qHTS assay (AID 1963590)
Outline: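 CRE-bla HEK 293T cells in DMEM with 10% dialyzed FBS, NEAA, pyruvate and 25 mM HEPES were plated 18 h at 37 C/5% CO2, then exposed to compounds in DMSO for 3 h before LiveBLAzer B/G FRET substrate addition.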

[17] = cAMP Responsive Elements (CRE) small molecule antagonists, cell-based qHTS assay (AID 1963591; active = well fitted inhibition curve with a large enough effect in the signal ratio in the repeat runs, not every such curve was filed as active; the % refers to the signal ratio)
Outline: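 CRE-bla HEK293T cells were plated 18 h at 37 °C/5% CO2, pinned with compound in DMSO, then stimulated with NKH477 at 0.25 uM final for 3 h. LiveBLAzer B/G FRET substrate was added and plates incubated 2 h at room temperature.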

[18] = biological target: Beta-2 adrenergic receptor (Homo sapiens) (UniProt P07550); test: Adrenergic beta2 receptor (ADRB2) small molecule antagonists, cell-based qHTS assay (AID 1963592); also: series mostly up to about 92 µM; nearly all actives have a fitted effect of over 50% in size
Outline: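 Cells (CHO, stable ADRB2 overexpression) incubated 18-20hr at 37C; compounds added from DMSO; agonist mix (1nM isoproterenol, 100uM IBMX, 25uM Ro-20-1724) added; 0.5hr RT; d2-cAMP and anti-cAMP-cryptate added; 1hr RT; 665/615 nm read.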

[19] = biological target: D(2) dopamine receptor (Homo sapiens) (UniProt P14416); test: Dopamine D2 receptor (DRD2) small molecule agonists, cell-based qHTS assay (AID 1963594); also: nearly all actives have a fitted effect of over 35% in size
Outline: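 HEK293 cells stably expressing human DRD2, pre-treated with PDE inhibitor Ro20-1724 (0.1 mM final) and compound 10 min at room temperature, then stimulated with NKH477 (200nM […]) for 30 min. cAMP read by HTRF (665/620 nm).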

[20] = biological target: D(2) dopamine receptor (Homo sapiens) (UniProt P14416); test: Dopamine D2 receptor (DRD2) small molecule antagonists, cell-based qHTS assay (AID 1963595; active = well fitted inhibition curve with a large enough effect in the signal ratio in the repeat runs, with a control signal flat; the % refers to the signal ratio)
Outline: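 DRD2-HEK293; 0.1 mM Ro20-1724; cpd 10 min RT; NKH477 200 nM + quinpirole 12 nM, 30 min RT; HTRF cAMP (cAMP-d2/anti-cAMP cryptate), 665/620 nm ratio after 1 h.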

Measured: Potency

Chain of Gonadotropin-releasing hormone receptor (Homo sapiens) (P30968 whole entry, looked up): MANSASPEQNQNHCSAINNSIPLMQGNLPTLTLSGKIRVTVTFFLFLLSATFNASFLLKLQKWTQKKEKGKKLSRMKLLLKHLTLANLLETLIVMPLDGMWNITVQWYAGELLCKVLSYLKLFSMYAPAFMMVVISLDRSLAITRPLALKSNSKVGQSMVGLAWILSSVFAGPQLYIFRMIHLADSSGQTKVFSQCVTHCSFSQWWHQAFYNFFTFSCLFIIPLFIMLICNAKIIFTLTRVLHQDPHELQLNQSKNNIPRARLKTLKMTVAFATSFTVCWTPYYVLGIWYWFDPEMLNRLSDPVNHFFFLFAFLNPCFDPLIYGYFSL
Chain of Muscarinic acetylcholine receptor M1 (Homo sapiens) (P11229 whole entry, looked up): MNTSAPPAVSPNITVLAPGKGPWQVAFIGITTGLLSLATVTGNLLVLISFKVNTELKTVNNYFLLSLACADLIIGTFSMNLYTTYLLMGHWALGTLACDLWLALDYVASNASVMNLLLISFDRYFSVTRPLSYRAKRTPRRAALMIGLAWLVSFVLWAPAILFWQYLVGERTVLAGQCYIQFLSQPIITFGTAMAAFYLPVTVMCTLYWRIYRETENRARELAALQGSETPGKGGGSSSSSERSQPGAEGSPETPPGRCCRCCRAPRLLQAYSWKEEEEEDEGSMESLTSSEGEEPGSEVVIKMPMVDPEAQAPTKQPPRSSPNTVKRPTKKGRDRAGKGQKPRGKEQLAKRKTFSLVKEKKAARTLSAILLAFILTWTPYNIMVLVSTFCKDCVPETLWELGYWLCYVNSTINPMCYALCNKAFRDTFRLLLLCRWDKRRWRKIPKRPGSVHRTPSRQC
Chain of D(2) dopamine receptor (Homo sapiens) (P14416 whole entry, looked up): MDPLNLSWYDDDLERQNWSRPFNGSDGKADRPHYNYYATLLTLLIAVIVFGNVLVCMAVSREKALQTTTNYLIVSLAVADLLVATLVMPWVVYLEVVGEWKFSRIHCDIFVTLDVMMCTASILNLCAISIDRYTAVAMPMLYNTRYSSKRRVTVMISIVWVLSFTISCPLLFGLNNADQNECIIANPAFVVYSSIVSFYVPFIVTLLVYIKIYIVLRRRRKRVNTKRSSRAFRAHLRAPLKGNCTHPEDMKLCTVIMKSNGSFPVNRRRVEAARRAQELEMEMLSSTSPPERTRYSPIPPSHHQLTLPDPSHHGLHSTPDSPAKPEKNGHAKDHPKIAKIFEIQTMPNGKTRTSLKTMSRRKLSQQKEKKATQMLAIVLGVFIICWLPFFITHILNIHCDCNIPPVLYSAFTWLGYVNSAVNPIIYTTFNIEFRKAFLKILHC
Chain of 5-hydroxytryptamine receptor 2A (Homo sapiens) (P28223 whole entry, looked up): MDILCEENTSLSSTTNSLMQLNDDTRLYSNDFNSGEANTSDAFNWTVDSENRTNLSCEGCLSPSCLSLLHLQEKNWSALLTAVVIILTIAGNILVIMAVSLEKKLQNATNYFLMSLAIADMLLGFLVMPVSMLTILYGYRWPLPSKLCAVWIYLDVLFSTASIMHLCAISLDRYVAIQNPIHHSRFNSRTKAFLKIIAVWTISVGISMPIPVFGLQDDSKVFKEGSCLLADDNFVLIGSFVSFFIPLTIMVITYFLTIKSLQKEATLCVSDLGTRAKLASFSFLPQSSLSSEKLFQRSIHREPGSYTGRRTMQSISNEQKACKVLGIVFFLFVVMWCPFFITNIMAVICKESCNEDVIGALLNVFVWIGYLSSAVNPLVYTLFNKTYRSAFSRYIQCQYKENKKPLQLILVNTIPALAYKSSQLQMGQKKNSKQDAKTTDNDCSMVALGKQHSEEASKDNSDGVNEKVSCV
Chain of KiSS-1 receptor (Homo sapiens) (Q969F8 whole entry, looked up): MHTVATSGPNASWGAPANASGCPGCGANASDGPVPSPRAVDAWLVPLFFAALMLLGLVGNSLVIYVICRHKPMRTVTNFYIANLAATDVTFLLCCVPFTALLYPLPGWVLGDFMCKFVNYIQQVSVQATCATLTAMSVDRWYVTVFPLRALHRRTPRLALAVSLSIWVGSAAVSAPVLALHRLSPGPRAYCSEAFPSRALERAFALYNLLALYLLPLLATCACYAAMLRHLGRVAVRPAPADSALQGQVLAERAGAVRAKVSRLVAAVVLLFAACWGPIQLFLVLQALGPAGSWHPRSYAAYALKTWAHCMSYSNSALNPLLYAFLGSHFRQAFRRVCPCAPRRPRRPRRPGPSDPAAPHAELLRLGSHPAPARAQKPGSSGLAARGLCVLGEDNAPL
Chain of Beta-2 adrenergic receptor (Homo sapiens) (P07550 whole entry, looked up): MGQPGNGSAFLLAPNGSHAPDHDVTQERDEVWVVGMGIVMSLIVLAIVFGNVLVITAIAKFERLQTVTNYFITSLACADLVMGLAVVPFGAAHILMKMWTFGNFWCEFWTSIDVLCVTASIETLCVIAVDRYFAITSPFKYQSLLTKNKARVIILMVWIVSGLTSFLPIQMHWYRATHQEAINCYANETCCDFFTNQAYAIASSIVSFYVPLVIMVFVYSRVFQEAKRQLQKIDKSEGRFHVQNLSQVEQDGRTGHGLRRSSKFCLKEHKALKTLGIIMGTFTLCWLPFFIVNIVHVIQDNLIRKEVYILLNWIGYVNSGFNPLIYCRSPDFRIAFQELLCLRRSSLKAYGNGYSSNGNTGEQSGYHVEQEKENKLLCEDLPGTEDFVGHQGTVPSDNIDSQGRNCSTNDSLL

CC1(C)CC(N=C=O)CC(C)(CN=C=O)C1 (centres undefined)
active: [14] 17 µM
inactive: all other assays above

CC1(C)O[C@@H]2[C@@H](CO[C@@]3(COS(N)(=O)=O)OC(C)(C)O[C@@H]23)O1
inactive: all assays above

CCCCC(CC)COC(=O)CCCCC(=O)OCC(CC)CCCC (centres undefined)
inactive: all assays above

Cc1c(C(N)=O)cc([N+](=O)[O-])cc1[N+](=O)[O-]
inactive: all assays above

CC[Si](OC(C)=O)(OC(C)=O)OC(C)=O
inactive: all assays above

COC(=O)/C=C\C(=O)OC
not listed: [19]
inactive: all other assays above

CCCCCCCCCCCCCO
inactive: all assays above

CCCCC(CC)CO (centres undefined)
inactive: all assays above

Cc1ncc([N+](=O)[O-])n1C
inactive: all assays above

CN(C)CCOCCN(C)C
inactive: all assays above

CC(=O)Nc1ccc(C(=O)O)cc1
inactive: all assays above

CC1COC(=O)O1 (centres undefined)
inactive: all assays above

C=C(C)C(=O)O
inactive: all assays above

C=Cc1cccc(C)c1
inactive: all assays above

CC1(C)NC(=O)NC1=O
inactive: all assays above
